A selection: hits, their analogues and other compounds. The true share with any hit is near 1.9%.
RXFP1 ag: agonists of human relaxin receptor RXFP1 | Q9HBX9 | HEK293T-RXFP1 cAMP TR-FRET, 30 min; response scale: percent of porcine relaxin response, buffer zero | Potency, µM (titrated, usually from 57.5 µM), for inactives: at the highest dose activation, actives largely listed as activators | 370,000 compounds, 0.3% hits; further: potency means the concentration at half of the fitted maximal effect; on the % scale 0 is the no-effect control and ±100 the full control effect; nearly all actives have a fitted effect of over 60% in size
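cAMP rise read by TR-FRET after 30 min, 37C compound exposure (up to 58 uM) in RXFP1-transfected HEK293 cells with Ro 20174 present. EC50 from Hill-equation fits, with 29 nM porcine relaxin as 100% and buffer as basal.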
IL2 activator: activators of IL-2; IL-2 activation reporter assay, cell-based qHTS; stimulated with anti-CD3/CD4/CD28 beads; in transgenic mouse T cells; activation, % (series mostly up to about 46 µM); AID 652025; 360,000 compounds, 0.065% hits; in the data active means activation above about 50%; inconclusive means mostly about 30% to 49%; further: 0% is about no effect
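Readout: EGFP and DsRed signals by fluorescent plate cytometry. Unstimulated transgenic mouse T cells received compound 60 min before antibody-bead stimulation, then incubated 18 h at 37 degrees C.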
NPSR antag: blocks cAMP signaling of the human neuropeptide S receptor | Q6W5P4 | CHO-NPSR cells, cAMP TR-FRET, antagonist mode | Potency, µM (series often up to 38.3 µM), inactives show at the top dose activity change, negative = inhibition, usual class: inhibitors | 220,000 compounds, 1% hits | AID 1461; further: potency means the concentration at half of the fitted maximal effect; on the % scale 0 is the no-effect control and ±100 the full control effect; nearly all actives have a fitted effect of over 50% in size
Target sequence (Q6W5P4 whole entry, looked up): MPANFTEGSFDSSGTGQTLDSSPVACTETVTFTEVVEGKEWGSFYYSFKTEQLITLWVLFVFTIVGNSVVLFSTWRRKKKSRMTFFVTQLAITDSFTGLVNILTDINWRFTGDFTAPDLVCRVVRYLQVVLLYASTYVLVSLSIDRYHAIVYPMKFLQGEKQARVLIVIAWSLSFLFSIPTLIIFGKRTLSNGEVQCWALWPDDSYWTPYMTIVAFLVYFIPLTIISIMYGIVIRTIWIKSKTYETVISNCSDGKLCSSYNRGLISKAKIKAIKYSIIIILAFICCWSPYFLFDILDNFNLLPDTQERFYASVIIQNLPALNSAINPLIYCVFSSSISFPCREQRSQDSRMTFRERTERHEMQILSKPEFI
Giardia killer: kills Giardia lamblia; 340,000 compounds, 0.15% hits; Giardia lamblia trophozoite viability; activity change, % at 7.66 µM, hits read low; in the data active means activity change below about -80%; inconclusive means between about -30% and that limit;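 further: parasites exposed to compound for two days anaerobically before the ATP read; on the % scale 0 is the no-effect control and ±100 the full control effect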
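ATP-content bioluminescence gauges trophozoite survival. Cells (100/well) receive compound and incubate anaerobically for 48 hrs at 37 deg C; detection reagent follows for 15-30 min at room temperature.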
BRCA1 expr up: activators of BRCA1 expression | Potency, µM (top dose mostly 46.1 µM), for inactives: at the top dose activation, most hits filed as activators | MCF7-BRCA1-FFLuc reporter, luminescence, 48 h; response scale: scaled: vehicle 0%, 10 µM genistein 100% | 380,000 compounds, 1.1% hits; further: potency means the concentration at half of the fitted maximal effect; nearly all actives have a fitted effect of over 80% in size
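Luminescence from a BRCA1-driven firefly luciferase in MCF7 cells was the read-out, taken 15 min after substrate addition following 48 h compound exposure at 37 °C. Data were normalized to a 10 microM genistein control and DMSO vehicle.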
RXFP1 antagonist: antagonists of human relaxin receptor RXFP1. HEK293-RXFP1, relaxin-stimulated cAMP HTRF, 30 min; stronger effect = lower value. Q9HBX9. activity change, negative = inhibition, % at 57.5 µM. 350,000 compounds, 0.59% hits;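 active means activity change of -60% or lower, but not beyond a set lower limit; inconclusive means change between -60% and -40%, or beyond the set limit; inactive means change above -40%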; further: on the % scale 0 is the no-effect control and ±100 the full control effect
Starred values were filed as active, the others as inactive; ? = inconclusive; nt = no result shown; [ ] = remark or other dose. Unless noted, the call rests on the fitted dose curve; in most records, active means well fitted curve in the direction sought with a large enough effect; inconclusive means small, poorly fitted or top-dose-only effect, or another doubt; inactive means no such curve, though single readings can be large; an effect the other way counts as inactive or inconclusive.

SMILES	RXFP1 ag	IL2 activator	NPSR antag	Giardia killer	BRCA1 expr up	RXFP1 antagonist
COc1cccc(C(=O)Nc2nc3c(s2)CN(C)CC3)c1	-0.2%	-0.8	-7.2%[46.1 µM]	-6.4	14.1µM*	-1.1
O=C(NC1CCCC1)c1cnn2c1NC(=C1CC1)C=C2C(F)F	nt	nt	nt	nt	-16.8%	nt
CCN1CCN(Cc2c(O)ccc3c2O/C(=C\c2ccc(C)cc2)C3=O)CC1	10.6%	-0.5	10µM*	6.6	-1.9%	-0.8
COc1ccccc1C(=O)OCC(=O)Nc1ccc(N2CCCCC2)cc1	nt	nt	nt	nt	10.0%	nt
CNC(=S)N/N=C/c1ccc(C(C)C)cc1	nt	-0.6	nt	-9.8	5.01µM*	-1.5
O=C(c1ccc(Cl)c([N+](=O)[O-])c1)N1CCN(S(=O)(=O)c2ccc(Cl)cc2)CC1	-0.9%	-0.8	nt	-2.2	-54.6%	0.7
N/C(=N\OC(=O)COc1ccccc1)c1ccncc1	4.9%	-0.2	-13.3%	-2.2	12.6µM*	0.9
CCSc1nnc(NC(=O)c2cc3c(s2)CCCC3)s1	?	-0.7	-0.2%[46.1 µM]	-17.0	7.94µM*	-2.1
COc1ccccc1-c1c(-c2ccc(OCC(=O)NN)cc2O)n[nH]c1C(F)(F)F	0.7%	0.1	13.6%	15.1	61.6%	-10.3
c1ccc(COc2ccc(OCCCNC3CCCC3)cc2)cc1	1.1%	-3.4	16.0%[46.1 µM]	-1.3	-9.5%	-86.1*
CS(=O)(=O)N1CCN(/[N+]([O-])=N/Oc2ccc([N+](=O)[O-])cc2[N+](=O)[O-])CC1	nt	nt	nt	nt	-42.7%	nt
Cc1ccc(S(=O)(=O)c2nc(-c3ccco3)oc2N2CCC(C)CC2)cc1	-3.9%	-0.6	nt	-7.8	-44.2%	-62.6*
COC(=O)c1ccc(O)cc1	5.9%	-2.6	nt	4.3	3.6%	2.3
N#Cc1c(NC(=O)c2ccc([N+](=O)[O-])o2)sc2c1CCC2	-5.5%	-4.8	nt	-94.2*	-89.6%	5.9
N=c1n(CC(=O)c2ccc([N+](=O)[O-])cc2)c2ccccc2n1Cc1ccccc1	2.9%	8.5	-18.7%	-3.1	-53.6%	nt
CCC1CN(C(=O)N2CCC(C(=O)NCc3ccc(C)o3)CC2)c2cc(C)ccc2O1 (stereo not given)	2.3%	-1.2	nt	-19.2	-30.4%	1.9
CCCCS(=O)(=O)c1oc(-c2ccc(F)cc2)nc1S(=O)(=O)c1ccccc1	0.6%	nt	nt	nt	nt	-80.7*
COc1cccc(CNc2ncc(Br)cc2Br)c1O	3.0%	-0.4	10µM*	18.0	?	-78.0*
O=C(c1ccc2c(c1)OCCO2)N1CCN(c2nc(-c3cccs3)nc3ccccc23)CC1	nt	nt	nt	-2.1	-11.5%	nt
O=C(NCCCc1ccccc1)c1cccc(Br)c1	nt	1.3	nt	3.4	12.6µM*	0.2
COc1ccc(NC(=O)/C(Cl)=C(/Cl)S(=O)(=O)Cc2ccc(C)cc2)cn1	0.0%	-4.5	3.98µM*	-3.0	-96.8%	-70.9*
CCc1ccc(/C=C2\Oc3c(ccc(O)c3CN3CCN(C)CC3)C2=O)cc1	16.9%	0.6	10µM*	-4.3	0.5%	0.3
Fc1ccc2nc(N3CCOCC3)sc2c1	3.0%	-2.9	24.0%	-4.0	11.2µM*	-9.8
Cc1ccc(S(=O)(=O)CCc2ccccn2)cc1	-0.7%	-1.4	-2.5%[46.1 µM]	-4.7	2.9%	-2.6
Nc1nc(NCc2ccc(Cl)c(Cl)c2)c2[nH]cnc2n1	nt	nt	nt	-15.9	-0.3%	nt
COc1ccc(NC(C)C(=O)N/N=C/c2ccc([N+](=O)[O-])s2)cc1 (stereo not given)	2.3%	0.2	-12.1%	-89.0*	-70.8%	-7.0
O=C(COC(=O)C12CC3CC(CC(Cl)(C3)C1)C2)NCc1ccco1	nt	nt	nt	8.1	0.0%	nt
CCCN(CCC)c1nc(N)nc(C#N)n1	nt	nt	nt	7.0	0.0%	nt
Oc1ccc(C=Nc2ccc(N3CCOCC3)cc2)c(O)c1	-1.0%	2.1	-17.9%[46.1 µM]	0.6	-42.7%	-10.0
